Nrf2 activator: Nrf2 pathway activation; AID 624171; Potency, µM (titrated, usually from 46.1 µM), for inactives: top-dose activation, actives largely listed as activators; actives 0.31% (n = 410,000); AREc32 ARE-luciferase reporter (MCF7-derived line), luminescence, 24 h; note: potency is the fitted concentration of half-maximal effect; % of control where 0% means no effect; nearly all actives have a fitted effect of over 65% in size
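AREc32 cells carrying an ARE-driven firefly luciferase, 1000 cells/well in OPTI-MEM with 5% FBS, dosed after overnight attachment and incubated 24 hr at 37 deg C. Steady-Glo luminescence read after 30 min at RT.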
A549 viability: counter-screen for Nrf2 inhibitors: cytotoxicity in A549 cells; A549 ARE-Fluc cells, CellTiter-Fluor viability, 18-24 h; Potency, µM (highest dose often 46 µM), for the others: top-dose activity change, negative = cytotoxicity, most hits filed as inhibitors; actives 0.16% (n = 390,000); note: potency is the fitted concentration of half-maximal effect; % is set by controls: 0 for no effect and ±100 for the full control effect
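Cytotoxicity counterscreen: CellTiter-Fluor fluorescence was measured in A549 ARE_Fluc cells after 18-24 h of compound exposure in a concentration series. The subsequent BugLite luminescent read reports ARE-luciferase activity.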
IL2 activator: activates IL-2 in a cell-based reporter assay; activation, % (series mostly up to about 46 µM); AID 652025; IL-2 activation reporter assay, cell-based qHTS; stimulated with anti-CD3/CD4/CD28 beads; in transgenic mouse T cells; actives 0.065% (n = 360,000); in the data active = activation above about 50%; inconclusive = mostly about 30% to 49%; note: 0% is about no effect
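EGFP and DsRed fluorescence is measured by plate cytometry in unstimulated transgenic mouse T cells exposed to compound for 60 minutes, then stimulated 18 hours at 37 degrees C with anti-CD3/anti-CD4 beads plus anti-CD28.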
BRCA1 expr up: BRCA1 expression activation; MCF7-BRCA1-FFLuc reporter, luminescence, 48 h; response scale: scaled: vehicle 0%, 10 µM genistein 100%; Potency, µM (top dose mostly 46.1 µM), without a hit: at the top dose activation, hits mostly activators; actives 1.1% (n = 380,000); AID 624202; note: potency is the fitted concentration of half-maximal effect; nearly all actives have a fitted effect of over 80% in size
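48 h compound treatment of MCF7-BRCA1-FFLuc cells (phenol-red free MEM, 37 °C), then 15 min with luciferase substrate and luminescence imaging.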
p53 reactivator: re-activators of mutant p53; H1299 p53-A138V BP100-luciferase reporter, luminescence, 24 h; actives 0.063% (n = 320,000); Potency, µM (titrated, usually from 92.2 µM), for inactives: at the top dose activity change, positive = activation, actives largely listed as activators; note: potency is the fitted concentration of half-maximal effect; % of control where 0% means no effect; nearly all actives have a fitted effect of over 45% in size
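p53-null H1299 cells stably carrying temperature-sensitive p53-A138V and a BP100-luciferase reporter were pinned with compounds (4-point, 1:5 series) and held 24 hrs at 37 deg C. Luminescence was read 10 min after detection reagent.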
Nrf2 block: blocks Nrf2 signaling | actives 2.1% (n = 360,000) | A549 ARE-Fluc reporter, luciferase luminescence, 18-24 h | AID 504444 | Potency, µM (top dose mostly 46 µM), inactives show at the top dose activity change, negative = inhibition, actives largely listed as inhibitors; note: potency is the fitted concentration of half-maximal effect; % is set by controls: 0 for no effect and ±100 for the full control effect; nearly all actives have a fitted effect of over 60% in size
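A549 ARE_Fluc cells (5000/well, 5% FBS OPTI-MEM) pre-incubated 2 h, then treated with compounds 18-24 h at 37C/5% CO2 in concentration-response. CellTiter-Fluor viability read first; BugLite luciferase luminescence after 15 min at room temperature gives Nrf2 activity.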
Numbers without * were called inactive; u = inconclusive; x = not tested or not shown; [ ] = dose if it differs, or a comment. A selection: hits, their analogues and other compounds. The true share with any hit is near 3.2%. Unless noted, calls come from the whole dose curve; as a rule, active = well fitted curve in the direction sought with a large enough effect; inconclusive = small, poorly fitted or top-dose-only effect, or another doubt; inactive = no such curve, though single readings can be large; an effect the other way counts as inactive or inconclusive.

SMILES	Nrf2 activator	A549 viability	IL2 activator	BRCA1 expr up	p53 reactivator	Nrf2 block
Cc1ccc(C)c(Cn2cc(CCC(=O)NC3CCCCC3)c3ccccc32)c1	0%	15%	x	x	x	0%
CC(=O)N1CCCc2cc(S(=O)(=O)N3CCCC(C(=O)N4CCN(c5cc(C)ccc5C)CC4)C3)ccc21 (stereo unspecified)	-1%	-10%	-2	-49%	-13%	7.3µM*
O=C(CNC(=O)c1ccccc1)N/N=C/c1cccs1	0%	-1%	-1	43%	0%	29%
O=C(CSCc1ccccc1)N1CCN(c2ccc(F)cc2)CC1	1%	8%	-2	26%	u	0%
CCc1ccc(C(=O)CC2(O)C(=O)N(CCc3ccccc3)c3ccc(Cl)cc32)cc1 (stereo unspecified)	-4%	-20%	x	x	x	u
CNS(=O)(=O)c1cn(CC(=O)Nc2ccc(F)cc2F)cc1S(=O)(=O)NC	0%	2%	x	x	x	5%
O=C(/C=C/c1ccccc1Cl)NCCc1ccccc1	0%	-6%	1	11µM*	u	u
Cc1ccc(CN2CCSc3ccc(C(=O)N4CCN(c5ccccc5)CC4)cc32)cc1	0%	9%	x	x	x	-1%
CC1(C)CC(=O)/C(=N/Nc2ccc(Cl)cc2)CO1	3%	18%	0	3.5µM*	20%	16%
CCOc1ccc(NC(=O)c2ccc(NC(=O)COC(=O)Cc3ccc(OC)cc3)cc2)cc1	2%	-2%	2	4.5µM*	5%	16%
CCn1c2ccccc2c2nnc(SC3CCOC3=O)nc21 (stereo unspecified)	x	-3%	x	2%	x	u
COC(=O)c1c(NC(=O)c2cc3nc(-c4ccc(Br)cc4)cc(C(F)(F)F)n3n2)sc2c1CCCC2	4%	2%	x	x	x	x
COc1ccc(NC(=O)c2ccco2)cc1NC(=O)COc1cc(C)ccc1C(C)C	-1%	-19%	x	-23%	x	18µM*
O=c1c(O[C@H]2O[C@@H](CO)[C@H](O)[C@@H](O)[C@@H]2O)c(-c2ccc(O)cc2)oc2cc(O)cc(O)c12	0%	-10%	0	0%	10%	15%
COc1ccc(CNC(=O)c2ccc(C(C)(C)C)cc2)cc1	6%	1%	-1	3.5µM*	11%	u
FC(F)(F)c1cc(-c2ccco2)nc(-n2cnc3ccccc32)n1	u	8%	-3	-47%	-8%	x
Cc1ccc(S(=O)(=O)/N=C(/NC(=S)Nc2ccccc2)c2ccccc2)cc1	u	3%	0	u	u	u
COc1ccc(N(CC(=O)Nc2cccc(C)c2)S(=O)(=O)c2c(C)noc2C)cc1	-1%	-6%	0	2%	-1%	u
Cc1ccc(-c2noc(-c3ccc(N4CCOCC4)c([N+](=O)[O-])c3)n2)cc1	0%	2%	x	-1%	x	18%
CCCN1CCN(C(=O)Cn2nc(C)n3c(cc4sccc43)c2=O)CC1	1%	13%	-1	-13%	-4%	5%
O=C(NCCc1ccccc1)Nc1ccc(Cl)cc1	3%	-10%	0	5µM*	u	17%
O=C(NCCn1cc(SCc2ccc(Cl)cc2)c2ccccc21)c1cccs1	0%	-19%	x	-41%	x	u
C/C(=N\NC(=O)c1ccccc1)c1ccccc1Br	5%	11%	4	11µM*	u	u
O=C(Cc1cccs1)N/N=C/C=C\c1ccco1	11µM*	-5%	2	76%	14µM*	u
COc1ccc(Nc2c(-c3ccsc3)nc3nc(C)cc(C)n23)cc1	4%	0%	x	x	x	3%
SMILES	Nrf2 activator	A549 viability	IL2 activator	BRCA1 expr up	p53 reactivator	Nrf2 block
Cc1ccc(C(C(=O)NC2CCCC2)N(C(=O)Cc2cccs2)c2ccc(C)c(C)c2)o1 (stereo unspecified)	2%	u	0	-51%	-2%	18µM*
CCc1ccccc1NC(=O)CC(c1ccc(F)cc1)N1Cc2ccccc2C1=O (stereo unspecified)	0%	u	x	x	x	-9%
S=C(NCCc1ccccc1)Nc1ccc(Cl)cc1	0%[9.22 µM]	12%	0	u	u	9%
CCOc1ccc(S(=O)(=O)n2ccc(C)n2)c2ccccc12	0%	u	-3	-9%	-10%	23µM*
Cc1oc2c(c1C(=O)NCc1ccccc1F)C1=NCCN1C=N2	1%	24%	x	x	x	u
O=C(NCCc1nc2ccccc2n1Cc1ccccc1)c1ccco1	16%	-2%	x	x	x	3%
Oc1c(C=Nc2ccccc2)sc2ccccc12	14µM*	-4%	-1	20%	-3%	u
c1ccc(-c2noc(C34CC5CC(CC(C5)C3)C4)n2)cc1	0%	-14%	2	78%	16%	0%
Cc1cccc(N2CCN(C(=O)CCS(=O)(=O)c3ccc4c(c3)NC(=O)CO4)CC2)c1C	-1%	-5%	-4	-5%	9%	15µM*
O=C(COC(=O)CNC(=O)c1ccccc1)Nc1nc(-c2ccccc2)cs1	6%	0%	-3	6.3µM*	u	u
CCCN1CNc2c(c(=O)[nH]c(=S)n2CCc2ccc(Cl)cc2)C1	x	10%	x	0%	x	5%
Cc1ccc(-n2ncc3c(NCc4cccnc4)ncnc32)cc1C	-1%	-12%	-3	1µM*	u	u
C/C(Cl)=C/CSc1nn2c(=O)c3ccccc3nc2s1	4%	-5%	0	u	u	u
COc1ccc(OC)c(N=c2ssnc2Cl)c1	14%	1%	2	-36%	-1%	-1%
CCN(CC)S(=O)(=O)c1ccc2c(c1)c(=O)c(C(=O)N1CCN(c3cc(Cl)ccc3C)CC1)cn2C	0%	u	x	7%	x	-4%
O=C(Nc1nc2ccc(Br)cc2s1)c1ccco1	7.9µM*	-6%	0	u	u	u
O=C(COc1ccc(C(=O)c2ccc(F)cc2)cc1)Nc1cccc(S(=O)(=O)N2CCOCC2)c1	5%	-13%	-7	-43%	-8%	23µM*
Cc1cccc(-c2nc(C)c(CCNC(=O)C(=O)Nc3ccccc3C#N)s2)c1	0%	4%	x	0%	x	x
COc1ccc(NC(=S)N=Nc2c(O)[nH]c3ccccc23)cc1	18%	u	0	-7%	4%	9.2µM*
COc1ccccc1NS(=O)(=O)c1cccc(NC(=O)Nc2ccccc2)c1	0%	-12%	-4	-66%	6%	2.6µM*

High-throughput results deposited in PubChem BioAssay by National Center for Advancing Translational Sciences (NCATS).
